MEP2 TOR yeast: alters MEP2-GFP fluorescence in TOR pathway yeast screen; S. cerevisiae MEP2-GFP strain, flow cytometry GFP, 3 h; 100% = DMSO control level; GFP response vs DMSO, % at 10 µM; 0.51% of 330,000 active; AID 2016;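 active means GFP response versus DMSO above a set limit, roughly screen mean plus 3 SD, cut at about 180% in these data; inconclusive means fewer than 70 cells counted for a yeast strain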;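 further: median GFP fluorescence of the barcode-gated MEP2-GFP cells per well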
RPL19A TOR yeast: yeast TOR pathway RPL19A-GFP modulation | S. cerevisiae RPL19A-GFP strain, flow cytometry, 3 h; hits give low values | percent response vs DMSO, % at 10 µM | 0.3% of 330,000 active | AID 2025;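 active means percent response vs DMSO below 50%; inconclusive means fewer than 70 events counted for the yeast strain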;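 further: median channel GFP fluorescence of the barcoded RPL19A-GFP strain; ratio of sample median GFP to plate DMSO average so 100% = DMSO; lower means less RPL19A-GFP as with rapamycin TOR inhibition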
CIT2-GFP yeast: modulators of TOR pathway CIT2-GFP in S. cerevisiae | S. cerevisiae CIT2-GFP strain, flow cytometry, 3 h; 100 means same as DMSO wells | GFP response vs DMSO, % at 10 µM | 0.065% of 320,000 active;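 active means GFP response relative to DMSO above a set limit, near the screen mean plus 3 SD, cut at about 150% in these data; inconclusive means Fewer than 70 cells measured for a yeast strain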;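 further: ratio of well median GFP fluorescence to mean of DMSO wells on the plate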
AGP1 TOR yeast: yeast TOR pathway AGP1-GFP modulation | GFP response vs DMSO, % at 10 µM | 0.02% of 320,000 active | S. cerevisiae AGP1-GFP multiplex flow cytometry, 3 h; GFP as percent of DMSO wells | AID 2066;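 active means GFP response relative to DMSO above a set limit, near screen average plus 3 SD, cut at about 150% in these data; inconclusive means fewer than 70 cells counted for the yeast strain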;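 further: median GFP channel fluorescence of the gated AGP1 strain per well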
Myeloid diff MLP: myeloid differentiation induction; ER-HoxA9 myeloid progenitors, lysozyme-GFP differentiation, flow cytometry; calls only at 10 µM; 1% of 360,000 active; AID 624256;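 active means normalized GFP-positive differentiation at or above the plate's own cutoff, the solvent-only control mean plus 3 SD; inconclusive means no clear call, values can overlap the other calls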;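 further: cells exposed to compound for four days before flow analysis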
LAP4-GFP MLPCN: modulators of TOR pathway LAP4-GFP in S. cerevisiae; S. cerevisiae LAP4-GFP multiplex, flow cytometry GFP, 3 h; median GFP as percent of DMSO wells; GFP response vs DMSO, % at 10 µM; 0.34% of 320,000 active; AID 2023;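 active means GFP response vs DMSO above a set limit, about the screen mean plus 3 SD, cut at about 150% in these data; inconclusive means under 70 cell events counted for the yeast strain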
Myeloid diff: promotes myeloid progenitor differentiation. 2% of 2,300 active. ER-HoxA9 myeloid progenitors, GFP/Mac1 double-positive flow. shares compounds with Myeloid diff MLP. calls only;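 active means share of green or green-and-red cells above 9 and 9% in run 1 or 4 and 3% in run 2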
GFP autofluor: flagged as fluorescent in myeloid differentiation counter-screen | 7.4% of 2,300 active | fluorescence response, % (no concentration beside the values) | ER-HoxA9 myeloid progenitors, no estrogen, GFP autofluorescence flow cytometry; vehicle wells 0%, positive control 100% | shares compounds with Myeloid diff MLP;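 active means over 5% cells positive for green fluorescent reporter, or over 2% positive for both it and APC stain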;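 further: range taken on the double positive population between DMSO and positive control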
Numbers without * were called inactive; i = inactive; ? = inconclusive; nt = no result given; + = active, no number; ! = not active in a repeat. Shown are actives, neighbours in structure and some others; about 1.8% of the full set was active somewhere.

SMILES | MEP2 TOR yeast | RPL19A TOR yeast | CIT2-GFP yeast | AGP1 TOR yeast | Myeloid diff MLP | LAP4-GFP MLPCN | Myeloid diff | GFP autofluor
CCCCc1nc(C(N)=O)c2[nH]c(=O)n(-c3ccc(OC)c(OC)c3)c2n1 | 97 | 98 | 98 | 99 | i | 102 | nt | nt
Cc1ccc(C(=O)NCCC(=O)N2CCOCC2)cc1 | 82 | 101 | 89 | 87 | i | 80 | nt | nt
S=C(NC1CC1)NC1CCCc2ccccc21 (stereo unspecified) | 101 | 100 | 98 | 101 | i | 102 | i | 0
COCc1cc(C)n(CC(=O)Nc2ccccc2C(=O)OC)c(=O)c1C#N | 101 | 95 | 95 | 98 | i | 101 | i | 1
CCc1c(N)nc(N)nc1Nc1ccc(C)c(C)c1 | nt | nt | nt | nt | i | nt | i | 1
O=C(O)CCc1ccc(-c2ccc(Cl)cc2)o1 | 97 | 107 | 83 | 74 | i | 142 | nt | nt
COc1ccc2ccccc2c1CNC(=O)CC1C(=O)NCCN1CC(C)C (stereo unspecified) | 100 | 102 | 109 | 106 | + | 101 | i | 0
Cc1ccc(NC(=O)C2CCCN(C3=NS(=O)(=O)c4ccccc43)C2)c(O)c1 (stereo unspecified) | 108 | 100 | 97 | 98 | + | 101 | i | 21*
CCOC(=O)C1=NN(C(=O)c2ccc(OC)cc2)C(O)(c2ccc(Cl)cc2)C1 (stereo unspecified) | 90 | 99 | 95 | 90 | + | 93 | i | 0
COc1ccc(N2CC(C(=O)OCC(=O)c3ccc(C)cc3)CC2=O)cc1 (stereo unspecified) | 102 | 103 | 100 | 94 | + | 88 | i | 0
O=C1C(=O)N(CCN2CCOCC2)C(c2ccc(Cl)c(Cl)c2)/C1=C(/O)c1ccc2c(c1)OCO2 (stereo unspecified) | 74 | 86 | 96 | 92 | i | 103 | nt | nt
OC(COCC1CC=CCC1)Cn1cnc2ccccc21 (stereo unspecified) | 98 | 97 | 92 | 104 | i | 80 | nt | nt
O=C(COc1cc(F)ccc1[N+](=O)[O-])NCCCc1ccccc1 | 97 | 98 | 85 | 99 | i | 108 | nt | nt
CNC(=O)c1c(NC(=O)c2ccc(S(=O)(=O)N3CCCc4ccccc43)cc2)sc2c1CCN(C)C2 | 101 | 100 | 108 | 107 | + | 104 | + | 0
COc1ccc(C(=O)N(Cc2cccs2)C2CCS(=O)(=O)C2)cc1 (stereo unspecified) | 82 | 98 | 94 | 98 | i | 95 | nt | nt
COc1ccc(-c2nn3c(-c4cccc(C)c4)nnc3s2)cc1OC | 101 | 98 | 88 | 80 | i | 100 | i | 0
COc1ccc(CC(NC(C)=O)C(=O)NC2CCN(C(=O)c3cnccn3)CC2)cc1 (stereo unspecified) | 99 | 100 | 101 | 103 | i | 101 | i | 0
COc1ccc(-c2nn(C)c(=O)c3ccccc23)cc1NC(=O)Cn1nc(C)c2ccccc2c1=O | 101 | 94 | 92 | 104 | + | 91 | i | 0
Cc1ccc(S(=O)(=O)c2cnc3cc(C)nn3c2N)cc1 | 96 | 93 | 91 | 92 | i | 99 | nt | nt
CC(C)NC(=O)c1ccc(COc2cccc3ccccc23)o1 | nt | nt | nt | nt | i | nt | nt | nt
Cc1ccc2c(COC(=O)c3ccc(NC(=O)CC#N)cc3)cc(=O)oc2c1C | 104 | 98 | 95 | 100 | i | 91 | nt | nt
CCCc1nnc(NC(=O)CCC(=O)N2CCN(c3ccccc3)CC2)s1 | 106 | 101 | 104 | 105 | i | 96 | i | 0
COc1ccc(CC(=O)N2N=C(C)CC2(O)c2cccnc2)cc1OC (stereo unspecified) | 98 | 101 | 94 | 100 | i | 109 | nt | nt
CCCCCc1nnc(NC(=O)C2=COCCO2)s1 | 98 | 97 | 97 | 101 | i | 106 | nt | nt
N#Cc1c(NC(=O)c2ccc(Br)o2)n(-c2ccccc2)c2nc3ccccc3nc12 | 105 | 101 | 92 | 99 | + | 95 | i | 0
SMILES | MEP2 TOR yeast | RPL19A TOR yeast | CIT2-GFP yeast | AGP1 TOR yeast | Myeloid diff MLP | LAP4-GFP MLPCN | Myeloid diff | GFP autofluor
O=C1NC2(CCCCC2)C(=O)N1/N=C/c1ccc(O)cc1O | 100 | 95 | 100 | 101 | + | 98 | i | 0
O=c1[nH]c(=S)n2c(c1-c1ccccc1)OC(CBr)C2 (stereo unspecified) | nt | nt | nt | nt | + | nt | i | 4
CN1CCc2c(sc3c2c(=O)n(-c2ccc(Cl)cc2)c2nncn32)C1 | 97 | 100 | 109 | 106 | i | 96 | nt | nt
CC[C@@H]1C=C(C(=O)O)[C@H](c2ccc(C#N)cc2)N1S(=O)(=O)c1ccc(C)cc1 | 102 | 105 | 98 | 110 | i | 112 | nt | nt
CCOc1ccc(C(=O)NCC(=O)OCc2c(F)cccc2Cl)cc1 | 114 | 107 | 105 | 105 | i | 109 | nt | nt
CC1Nc2ncnc(N3CCc4ccccc4C3)c2N(Cc2ccc(Br)cc2)C1=O (stereo unspecified) | nt | nt | nt | nt | +! | nt | i | 0
CC(C)c1nnc(NC(=O)CCC(=O)Nc2ccc(Cl)cc2)s1 | 107 | 105 | 116 | 109 | i | 97 | nt | nt
CC1=[N+](CC(=O)c2ccccc2)CCn2cccc21 | 100 | 94 | 95 | 105 | + | 108 | i | 1
CCn1c(=NC(=O)CS(=O)(=O)c2ccc(C)cc2)sc2cccc(OC)c21 | 106 | 97 | 98 | 99 | i | 103 | i | 0
CC(C)(C)OC(=O)N1CCCN(C(=O)c2ccc(Cl)cc2)CC1 | 96 | 101 | 100 | 96 | i | 87 | nt | nt
CC(=O)Nc1ccccc1-c1nc2cc(C#N)c(C#N)cc2[nH]c1=O | 97 | 97 | 95 | 98 | i | 106 | nt | nt
O=C(COc1ccc(Cl)cc1Cl)Nc1cccnc1 | 97 | 99 | 75 | 90 | ? | 116 | nt | nt
O=C(CS(=O)(=O)c1ccccc1)c1cc2cc(F)ccc2oc1=O | 97 | 103 | 98 | 105 | i | 99 | nt | nt
CC(C)Sc1nnc(-c2c[nH]c3ccccc23)n1C | 94 | 105 | 97 | 103 | i | 98 | nt | nt
CCOc1ccc(NC(=O)/C=C/c2ccc(OC)cc2)c([N+](=O)[O-])c1 | 97 | 102 | 107 | 97 | i | 109 | i | 0
CC(C)Cc1nnc(NC(=O)C2=COCCO2)s1 | 106 | 112 | 108 | 107 | i | 101 | nt | nt
